Test results: PubChem BioAssay AID687031 (Broad Institute, 2013)
The whole screen tested about 1,400 compounds, of which about 50 (4%) were called active.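 Rule for the calls: active = fitted curve reaches 30% CPE protection at or below the top valid dose, with every test run called active; inconclusive = test runs disagree, some active and some not; inactive = every test run inactive, including effects in the wrong direction.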 These entries were drawn from the full list. Entries with a potency or affinity are not part of this list.

Test: Dengue virus 2 cytopathic effect protection, dose response, BHK-21 cells, ATP luminescence, cherry-pick (AID 687031);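 note: 0% = infected DMSO wells and 100% = uninfected cell wells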
Conditions: BHK-21 DENV2 CPE protection, 5 d; series mostly up to 19.5 µM; CPE protection (higher = active): at the top concentration

CPE protection (higher = active), inactive:
COc1cccc(-c2ccc3c(c2)[C@H]2[C@H](CCN2S(=O)(=O)c2cn(C)cn2)[C@@H](CO)N3)c1 -4.08%, COc1cccc(NC(=O)N2[C@@H]3CNC[C@H]2C3c2ccc(-c3ccccc3)cc2)c1 (some centres not stated) -7.29% [at 21 µM], Cc1ccccc1-c1ccc(C2[C@@H]3CN(C(=O)Cc4ccncc4)C[C@H]2N3)cc1 (some centres not stated) -5.08% [at 21 µM], CS(=O)(=O)N1[C@@H]2CNC[C@H]1C2c1ccc(-c2ccccc2)cc1 (some centres not stated) 1.08%, C[C@@H]1CN([C@H](C)CO)C(=O)c2cccc(NC(=O)Nc3ccc4c(c3)OCO4)c2O[C@H]1CN(C)C(=O)Nc1ccccc1 -7.43%, CCOC(=O)CC[C@H](NC(=O)Cn1cnc2c(OCc3ccccc3)ncnc21)C(=O)OCC -6.24%, COc1ccc(C(CNC(=O)COc2cc(C)ccc2Cl)N2CCCCC2)cc1 (configuration not stated) -7.55%, COc1ccc2o/c(=N\O)c(C(=O)Nc3ccc(C)cc3)cc2c1 21.5%, COc1cc(S(=O)(=O)NCc2ccncc2)c(OC)cc1Br -11.7%, CO[C@@H]1CN(C)C(=O)c2ccc(NC(=O)CC(F)(F)F)cc2OC[C@H](C)N(C(C)=O)C[C@@H]1C 9.73%, O=C1Nc2ccccc2C(=O)N(C2CCCC2)C1C(=O)NC1CC1 (configuration not stated) -7.26%, O=C1Nc2ccccc2SC1c1ccccc1 (configuration not stated) 22.8%, C[C@@H]1CN([C@H](C)CO)C(=O)c2cc(N(C)C)ccc2O[C@@H](C)CCCCO[C@@H]1CN(C)C(=O)CCC(F)(F)F 6.42%, OC(COc1ccc(Cl)cc1Cl)Cn1ccnc1 (configuration not stated) 2.84%, Cc1nccn1CC(O)COc1ccc(Cl)cc1Cl (configuration not stated) -6.74%, CCC(C(=O)Nc1c(C)cccc1C)n1c(-c2ccc(=O)[nH]c2)nc2ccccc21 (configuration not stated) 6.71%, O=C(NCc1ccc2c(c1)OCO2)C(=O)NCC1OCCCN1S(=O)(=O)c1ccccc1 (configuration not stated) -15.4%, Cc1ccc(C(=O)NCC(=O)Nc2ccc(S(=O)(=O)Nc3cc(C)nc(C)n3)cc2)cc1 -0.439%, O=C(C[C@H]1CC[C@@H]2[C@H](COC[C@H](O)CN2C(=O)Cc2ccccc2)O1)NC1CCCC1 2.96% [at 21 µM], Cc1ccc(S(=O)(=O)Nc2cccc(C(=O)NCCCn3ccnc3)c2)cc1F -1.15%, CCOC(=O)N1CCC(NC(=O)c2cccc3c2C(=O)N(CCOC)C3)CC1 8.32%, CCOC(=O)N1CCC(NS(=O)(=O)c2ccc(C#N)cc2)CC1 -10.4%, CC(C)OC(=O)c1ccc(NCc2cc(O)ccc2O)cc1 -7.2%, CCOC(=O)N1C=CC=C[C@@H]2[C@@H](N3C(=O)c4ccccc4C3=O)C(=O)N21 -9.2%, COc1ccc(C2CC(c3cccs3)=NN2C(=O)CCC(=O)O)cc1OC (configuration not stated) -2.94%, COc1ccc(NC(=O)Nc2cccc3c2O[C@H](CN(C)C(=O)Nc2ccc(OC)cc2)[C@@H](C)CN([C@@H](C)CO)C3=O)cc1 -19.9%, Cc1cccnc1 -1.59%, Cc1ccccc1NS(=O)(=O)c1ccc(S(=O)(=O)N2CCCC2)cc1 2.34%, CC(=O)N1c2ccc(S(=O)(=O)NCCC(=O)N3CCCC(C)C3)cc2CC1C (configuration not stated) -15.9%, CCOc1ccc(C(=O)Nc2ccc(CN3CCOCC3)cc2)cc1Cl 2.94%, Cc1ccc(NC(=O)C2CCCCC2)cc1C 14.2%, Brc1ccc(OCc2nnc(SCC3CCCCC3)o2)cc1 1.56%, N#CCSc1ccccc1NC(=O)CN1C(=O)C(=O)N(Cc2ccccc2)C1=O -15.2%, COc1ccccc1N1CCN(S(=O)(=O)CCNC(=O)CCc2ccccc2)CC1 5.74%, COCCNC(=O)CCC1CCN(Cc2ccc(-c3ccccc3)cc2)CC1 -10.3%, C[C@@H]1CN([C@H](C)CO)C(=O)Cc2cc(NC(=O)CCCCCC(=O)Nc3ccccc3N)ccc2O[C@@H]1CN(C)Cc1ccc(Cl)c(Cl)c1 -2.74%, CCc1nc2c(OCCc3cccc(OC)c3)cccn2c1N(C)C(=O)c1ccc(C)cc1 3.2%, CN1[C@@H]2Cn3c(ccc(C4=CCCC4)c3=O)[C@H]1[C@@H](C(=O)N1CCCCC1)[C@@H]2CO 21.2%, CCCN1[C@H](C(=O)OC)[C@@H](CO)[C@@H]2Cn3c(ccc(C4=CCCC4)c3=O)[C@@H]21 8.66%, O=C(Nc1ccc2c(c1)OCCO2)c1cccc(C(=O)Nc2ccc3c(c2)OCCO3)c1 16.2%, O=C(COC(=O)CNC(=O)c1ccc(Cl)cc1)Nc1ncc(C(F)(F)F)cc1Cl 9.18%, CC1CC(C)CN(C(=O)COC(=O)c2nccnc2N)C1 (configuration not stated) 8.89%, Cc1ccccc1OCC(=O)OCC(=O)NCCNC(=O)COC(=O)COc1ccccc1C 7.36%, O=C(COc1ccc(-c2nnco2)cc1)NCc1ccccc1Cl -5.13%, Cc1ccccc1S(=O)(=O)N1[C@H](C#N)[C@H](c2ccccc2)[C@@H]1CO 7.31% [at 21 µM], CN1C(=O)c2cc(NC(=O)NC3CCCC3)ccc2OC[C@H]2O[C@@H](CC(=O)NCC3CC3)CC[C@@H]21 -8.11% [at 23.5 µM], Cc1ccccc1-c1cnc(C(O)c2cccc(C)c2C)[nH]1 (configuration not stated) 8.04%, CC(C)c1ccc(S(=O)(=O)N2CCN(C(=O)n3ccnc3)CC2)cc1 3.32%, CC(=O)Nc1cc(-c2ccc(C(=O)NC3CC3)cc2)cn2c(-c3cccc(C(F)(F)F)c3)cnc12 -8.05%, Cc1ccc(NC(=O)C2(c3cccs3)CCOCC2)cc1C 16.6%, COc1ccc(C(CNC(=O)CCNC(=O)c2ccc(Br)cc2)N2CCOCC2)cc1 (configuration not stated) 10.9%, Cc1ccccc1-c1csc(C(C)(O)c2ccccc2)n1 (configuration not stated) 16.6%, O=C(c1cc(C2CC2)on1)N1CCCC(N2CCN(c3cccc(C(F)(F)F)c3)CC2)C1 (configuration not stated) 8.43%, O=C(c1ccncc1)N1CCCC(N2CCN(c3cccc(C(F)(F)F)c3)CC2)C1 (configuration not stated) 22.6%, CN(CC(=O)Nc1ccc(Cl)cc1)C(=O)CCc1nc2sc3c(c2c(=O)[nH]1)CCCC3 -2.63%, COC(=O)[C@@H]1[C@H](CCc2ccccc2)NC(=O)N(Cc2ccccc2)[C@@H]1C -7.83%, CC#CCN1C(=O)N[C@@H](c2ccccc2)C(C(=O)OC)=C1C -2.29%, O=S(=O)(NN=Cc1cccc(Cl)c1)c1ccccc1 -10.2%, Cc1ccc2c(COC(=O)CNC(=O)c3ccccc3)cc(=O)oc2c1 -8.55%, COc1cc(OC)cc(C(=O)NCCC(c2ccccc2)c2ccccc2)c1 -16.4%, C[C@@H]1CN([C@H](C)CO)C(=O)c2cc(NC(=O)c3ccccc3)ccc2O[C@@H](C)CCCCO[C@@H]1CN(C)S(=O)(=O)c1ccc(F)cc1 14.4%, Cc1noc(C)c1NC(=O)Nc1ccc2c(c1)C(=O)N([C@@H](C)CO)C[C@@H](C)[C@@H](CN(C)C)OCCCC[C@@H](C)O2 -7.08%, Cc1noc(C)c1NC(=O)Nc1ccc2c(c1)C(=O)N([C@@H](C)CO)C[C@@H](C)[C@@H](CN(C)Cc1ccccc1)OCCCC[C@@H](C)O2 18.2%, C[C@@H]1CCCCO[C@@H](CN(C)S(=O)(=O)c2ccc(F)cc2)[C@@H](C)CN([C@@H](C)CO)C(=O)c2cc(NC(=O)c3ccccc3)ccc2O1 -0.86%, Cc1cnc(CNC(=O)C2CCC(=O)N(Cc3ccc(Cl)cc3)C2)[nH]1 (configuration not stated) -5.86%, ClC(CCN1CCN(Cc2ccccc2)CC1)c1ccccc1 (configuration not stated) 0.446%, Cc1cccc(N(CC(=O)NC(C)(C)C)C(=O)CNC(=O)c2cccs2)c1C -10.1%, CS(=O)(=O)N1CCc2cc(C(=O)N3CCN(c4ccccc4)CC3)ccc21 14.1%, CC1CCN(C(=O)COC(=O)c2cc3ccccc3oc2=O)CC1 29.4%, CCOC(=O)N1CCC(NCCNC(=O)c2ccc(F)c(F)c2)CC1 -26.1%, Cc1noc(C)c1NC(=O)N(C)C[C@@H]1Oc2c(NS(=O)(=O)c3ccccc3)cccc2C(=O)N([C@@H](C)CO)C[C@@H]1C 1.59%, CCNC(=O)C1(C)CCN(Cc2noc(-c3c(C)noc3C)n2)C1 (configuration not stated) 2.45%, O=C(C[C@H]1C=C[C@H](NS(=O)(=O)c2ccccc2)[C@H](CO)O1)N1CCC(Cc2ccccc2)CC1 -16.4%, O=C(NC1CCCCC1)N[C@H]1C=C[C@@H](CC(=O)N2CCOCC2)O[C@@H]1CO 15.7%, CCN(c1ccccc1)S(=O)(=O)c1ccc(OC)c(NC(=O)C2CCC2)c1 -14.6%, Cc1cccc(OCC(=O)NNC(=O)C2CCCCC2C(=O)O)c1 (configuration not stated) -36.8%, CN1CCN(CCOc2ccc(-c3ccccc3)cc2)CC1 -14.5%, c1ccc(-c2ccc(OCCN3CCOCC3)cc2)cc1 6.91%, Cc1cc(=O)oc2cc(OCCSCCN3CCCC3)ccc12 -9.74%, O=C(NCc1cc(C(F)(F)F)cc(C(F)(F)F)c1)C1CC(c2cccc(F)c2)=NO1 (configuration not stated) 1.22%, O=C(C[C@@H]1CC[C@H]2[C@@H](COC[C@@H](O)CN2C(=O)c2ccncc2)O1)NCc1ccc(-c2ccccc2)cc1 -12.4%, CCCC[C@@H]1CNC(=O)C(=O)N1CCCCC1CCCCC1 1.63%, CCC(=O)Nc1ccc2c(c1)C(=O)N(C)[C@@H]1CC[C@H](CC(=O)N[C@@H](C)c3ccccc3)O[C@@H]1CO2 30.3%, O=C(NCc1ccccc1F)[C@H]1N[C@H]2c3ccc(-c4ccccc4F)c(=O)n3C[C@H]2[C@@H]1CO 22.1%, O=C(NCCN1CCCC1)[C@H]1N[C@H]2c3ccc(-c4ccccc4)c(=O)n3C[C@H]2[C@@H]1CO 4.15%, O=C(c1cc(-c2ccccc2)n[nH]1)N1CCN(S(=O)(=O)c2ccccc2)CC1 8.57%, COCCn1nnnc1C(c1cc2cc(C)ccc2[nH]c1=O)N1CCN(C2CCCCC2)CC1 (configuration not stated) 9.44%, CCN(CC(=O)Nc1cc(Cl)ccc1-n1cncn1)Cc1nc2ccccc2c(=O)[nH]1 1.83%, CCN(CC(=O)Nc1c(F)cccc1F)C(=O)c1cccc(S(=O)(=O)NCc2ccccc2)c1 -0.434%, C[C@@H]1CN([C@H](C)CO)C(=O)Cc2cc(NC(=O)Cn3cnnn3)ccc2O[C@@H]1CN(C)Cc1ccc(C(=O)Nc2ccccc2N)cc1 21.3% [at 18 µM], Cc1cnc(CN(C)C(=O)CC2C(=O)NCCN2Cc2cccc(F)c2F)[nH]1 (configuration not stated) 12.8%, CCCN1CCC(NC(=O)CC2C(=O)NCCN2Cc2cccc(OC)c2)CC1 (configuration not stated) 7.2%
